CYP2C19 act = human CYP2C19 activators, primary screen, biochemical, luminescence; Cytochrome P450 2C19 (Homo sapiens), P33261; recombinant CYP2C19, luciferin-H EGE luminescence; active compounds read high; 0 = fully inhibited enzyme, 1 = untreated enzyme; activation factor at 5 µM; 96,000 tested, under 10 active; AID 1025, 2008;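 active means activation factor of at least 2 at 5 µM in the primary screen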;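 further: 0 = wells with 2.5 mM tranylcypromine and 1 = vehicle-only wells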
CYP2C9 inhib = blockers of cytochrome P450 2C9 activity – biochemical, luminescence, ADME assay, primary screen. P11712. CYP2C9 Supersomes, luciferin-H conversion. inhibition, % at 5 µM. actives 20% (n = 96,000). AID 777, 2007;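 active means blocking of liver enzyme CYP2C9 beyond about 50% at 5 µM, limit read from the data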
Target sequence (P11712 whole entry, looked up): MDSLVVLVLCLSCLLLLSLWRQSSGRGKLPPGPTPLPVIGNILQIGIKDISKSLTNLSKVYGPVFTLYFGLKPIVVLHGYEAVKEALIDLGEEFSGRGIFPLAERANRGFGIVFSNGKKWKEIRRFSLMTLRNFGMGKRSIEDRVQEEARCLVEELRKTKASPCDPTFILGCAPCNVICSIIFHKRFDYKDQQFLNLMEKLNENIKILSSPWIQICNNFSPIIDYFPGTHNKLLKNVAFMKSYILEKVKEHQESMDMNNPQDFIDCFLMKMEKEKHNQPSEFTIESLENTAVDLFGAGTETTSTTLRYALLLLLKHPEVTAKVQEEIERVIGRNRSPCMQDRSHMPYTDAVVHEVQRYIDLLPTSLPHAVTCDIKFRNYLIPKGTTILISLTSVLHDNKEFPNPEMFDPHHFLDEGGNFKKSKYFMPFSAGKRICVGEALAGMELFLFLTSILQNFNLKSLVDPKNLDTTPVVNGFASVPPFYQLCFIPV
CYP2C19 inh = blockers of cytochrome P450 2C19 activity – biochemical, luminescence, ADME assay, primary screen; P33261; actives 21% (n = 96,000); inhibition, % at 5 µM; CYP2C19 Supersomes, luciferin-H EGE luminescence, 30 min; AID 778, 2007;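 active means CYP2C19 inhibition above a set limit at 5 µM in the primary screen, cut at about 50% in these data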;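 further: plate controls were negative control wells for no effect and 2.5 mM tranylcypromine positive control for full effect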
CYP2C9 activ = human CYP2C9 activators, primary screen, biochemical, luminescence; recombinant CYP2C9, luciferin-H conversion; active compounds read high; factor 1 = untreated enzyme, 0 = blocked; actives 1.4% (n = 96,000); AID 1024, 2008; activation factor at 5 µM;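 active means activation factor of 2 or more for CYP2C9 at a 5 µM dose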;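 further: 0 = sulfaphenazole-blocked wells and 1 = vehicle-only wells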
Cav32 inh = Cav3.2 calcium influx blockers – cell-based, Fluo-4 calcium fluorescence, FDSS, MLSMR library, primary screen; actives 4% (n = 100,000); B-score at 10 µM; AID 449739, 2010; Voltage-dependent T-type calcium channel subunit alpha-1H (Homo sapiens), O95180; Cav3.2-expressing cells; active compounds read low;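 active means single-dose well whose peak fluorescence ratio is a statistical outlier from its plate by either plate-standardised score or position-corrected B-score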
* = called active by the depositor. Shown are actives, neighbours in structure and some others; about 27% of the full set was active somewhere.

For COc1ccc(OCC(O)COc2ccc(OC)cc2)cc1 the results were CYP2C19 act 0.1, CYP2C9 inhib 50, CYP2C19 inh 89*, CYP2C9 activ 0.5 and Cav32 inh -0.66.
`O=C(c1ccccc1)N(Cc1ccc2c(c1)OCO2)Cc1nc2ccccc2c(=O)[nH]1` gave CYP2C19 act 0.1, CYP2C9 inhib 90*, CYP2C19 inh 92*, CYP2C9 activ 0.1 and Cav32 inh -0.49.
For COC(=O)CSc1nnc(CNC(=O)c2cccs2)n1-c1cc(OC)ccc1OC the results were CYP2C19 act 1.1, CYP2C9 inhib -6, CYP2C19 inh -6, CYP2C9 activ 1.1 and Cav32 inh 0.097.
COC(=O)CCCC1=CC2=CC(=O)C(C)(OC(=O)c3cccs3)C(=O)C2=CN1CCCOC(C)C (centres undefined) was read as Cav32 inh 0.93.
Screening CCCCNC(=O)CCNS(=O)(=O)c1ccc(Br)cc1 returned CYP2C19 act 0.8, CYP2C9 inhib -166, CYP2C19 inh 19, CYP2C9 activ 2.7* and Cav32 inh -0.11.
`CN(C)S(=O)(=O)N(CC(=O)N(Cc1ccccc1)Cc1ccccc1)c1ccccc1` gave CYP2C19 act 0.2, CYP2C9 inhib 85*, CYP2C19 inh 81*, CYP2C9 activ 0.1 and Cav32 inh -2.9.
Screening Cc1nc(-c2ccccn2)sc1C(=O)Nc1ccc(F)cc1F returned CYP2C19 act 1, CYP2C9 inhib -74, CYP2C19 inh 2, CYP2C9 activ 1.7 and Cav32 inh -0.5.
CCc1ccccc1NS(=O)(=O)c1cc(C)ccc1OC was read as CYP2C19 act 0.2, CYP2C9 inhib 54*, CYP2C19 inh 84*, CYP2C9 activ 0.5 and Cav32 inh -2.3.
For CCOC(=O)c1nnn(-c2nonc2N)c1CS(=O)(=O)c1ccccc1 the results were CYP2C19 act 0.4, CYP2C9 inhib 37, CYP2C19 inh 63*, CYP2C9 activ 0.6 and Cav32 inh -0.31.
c1ccc(CN2c3ccccc3-c3nc4ccccc4n3C2c2ccccn2)cc1 (centres undefined) was read as CYP2C19 act 0.8, CYP2C9 inhib 42, CYP2C19 inh 20, CYP2C9 activ 0.6 and Cav32 inh -6.6*.
COc1ccc(NS(=O)(=O)c2cc(-c3nnnn3C)ccc2OC)cc1 was read as CYP2C19 act 0.7, CYP2C9 inhib 20, CYP2C19 inh 33, CYP2C9 activ 0.8 and Cav32 inh 0.42.
Screening CCOC(=O)Cc1csc(NC(=O)c2csc(C)c2)n1 returned CYP2C19 act 0.8, CYP2C9 inhib 33, CYP2C19 inh 20, CYP2C9 activ 0.7 and Cav32 inh -1.5.
`O=S(=O)(NCc1cccnc1)c1cc(Cl)ccc1Cl` gave CYP2C19 act 0.5, CYP2C9 inhib 38, CYP2C19 inh 45, CYP2C9 activ 0.6 and Cav32 inh 0.35.
Screening Cc1ccc(SCCCCN2C(=O)NC(C)(C)C2=O)cc1 returned CYP2C19 act 0.1, CYP2C9 inhib 77*, CYP2C19 inh 88*, CYP2C9 activ 0.2 and Cav32 inh 0.63.
O=C(CC1(O)C(=O)Nc2ccccc21)c1cccnc1 (centres undefined) was read as CYP2C19 act 1, CYP2C9 inhib 0, CYP2C19 inh 0, CYP2C9 activ 1 and Cav32 inh 0.62.
For CN(C1CCCCC1)S(=O)(=O)c1ccc(Cl)c(C(=O)O)c1 the results were CYP2C19 act 0.9, CYP2C9 inhib 7, CYP2C19 inh 5, CYP2C9 activ 0.9 and Cav32 inh 0.32.
`CSc1nc2ccc(NS(=O)(=O)c3ccc(Cl)s3)cc2s1` gave CYP2C19 act 0, CYP2C9 inhib 100*, CYP2C19 inh 100*, CYP2C9 activ 0 and Cav32 inh -5.6*.
For C=CCOc1ccc(/C(O)=C2/C(=O)C(=O)N(CCCn3ccnc3)C2c2cccs2)cc1 (centres undefined) the results were CYP2C19 act 0.7, CYP2C9 inhib 38, CYP2C19 inh 31, CYP2C9 activ 0.6 and Cav32 inh -0.019.
CCOC(=O)c1cnc(-c2ccccc2)nc1Oc1ccc(Cl)cc1 was read as CYP2C19 act 1, CYP2C9 inhib 29, CYP2C19 inh 5, CYP2C9 activ 0.7 and Cav32 inh 0.11.
`COc1ccc(C(=O)N2CCN(c3ccc(C)cc3)CC2)cc1OC` gave CYP2C19 act 0.9, CYP2C9 inhib -75, CYP2C19 inh 13, CYP2C9 activ 1.8 and Cav32 inh -0.41.
For Cn1c(=O)n(CC#N)c2ccccc21 the results were CYP2C19 act 1, CYP2C9 inhib -13, CYP2C19 inh -4, CYP2C9 activ 1.1 and Cav32 inh 0.59.
Screening CCN=C1SC(C(=O)Nc2cccc(C)c2)CC(=O)N1CC (centres undefined) returned CYP2C19 act 0.2, CYP2C9 inhib -141, CYP2C19 inh 80*, CYP2C9 activ 2.4* and Cav32 inh -0.69.
N#Cc1ccc(COc2ccc(CCO)cc2-n2nc3ccccc3n2)cc1 was read as CYP2C19 act 0.5, CYP2C9 inhib 89*, CYP2C19 inh 53*, CYP2C9 activ 0.1 and Cav32 inh 0.33.
For CC(C)C(c1nnnn1Cc1ccccc1)N1CCc2ccccc2C1 (centres undefined) the results were CYP2C19 act 0.6, CYP2C9 inhib 53*, CYP2C19 inh 39, CYP2C9 activ 0.5 and Cav32 inh -1.5.
`COc1ccccc1NC(=O)N(Cc1ccco1)Cc1cc2c(C)ccc(C)c2[nH]c1=O` gave Cav32 inh -6*.
For O=S(=O)(Cc1cccc(F)c1)c1c[nH]c2ccccc12 the results were CYP2C19 act 0, CYP2C9 inhib 81*, CYP2C19 inh 100*, CYP2C9 activ 0.2 and Cav32 inh -0.068.
For O=C(CN1C(=O)c2cccc3cccc1c23)N1CCN(c2ccc(F)cc2)CC1 the results were CYP2C19 act 0.9, CYP2C9 inhib -119, CYP2C19 inh 5, CYP2C9 activ 2.2* and Cav32 inh 1.3.
`Cc1nn(CCCC(=O)N2CCc3ccccc3C2)c(=O)c2cc3sccc3n12` gave CYP2C19 act 0.5, CYP2C9 inhib 51*, CYP2C19 inh 54* and CYP2C9 activ 0.5.
For Clc1ccc(-c2nnc3n2CCCS3)cc1 the results were CYP2C19 act 1.1, CYP2C9 inhib -11, CYP2C19 inh -11, CYP2C9 activ 1.1 and Cav32 inh 0.57.
For Cc1ccc(C)c(OCC(=O)Nc2nonc2NC(=O)COc2cc(C)ccc2C)c1 the results were CYP2C19 act 0.8, CYP2C9 inhib 77*, CYP2C19 inh 15, CYP2C9 activ 0.2 and Cav32 inh -1.7.
For CC(=O)c1cccc(NC(=O)C2CCN(S(=O)(=O)c3ccc(C)cc3)CC2)c1 the results were Cav32 inh 0.19.
For COC(=O)c1ccc(C)c(NS(=O)(=O)c2ccc(C)c([N+](=O)[O-])c2)c1 the results were CYP2C19 act 0.1, CYP2C9 inhib 80*, CYP2C19 inh 90*, CYP2C9 activ 0.2 and Cav32 inh -5.5*.

Bioassay records: PubChem BioAssay, several laboratories
